High-throughput results as filed in PubChem.
BAZ2B inh: inhibitors of human BAZ2B bromodomain. Potency, µM (highest dose often 114 µM), most hits filed as inhibitors. AlphaScreen BAZ2B-H3K14Ac peptide displacement. Q9UIF8. hit rate 4.4% among 360,000; also: nearly all actives have a fitted effect of over 60% in size
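Compounds, titrated to a top concentration of 110 uM, were incubated 30 min at room temperature with preformed BAZ2B/acetyl-K14 H3 peptide complex (50 nM each). Proximity signal was measured by AlphaScreen after 20 min with beads.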
L3MBTL1 inh: blocks human L3MBTL1; Potency, µM (titrated, usually from 57.1 µM), usual class: inhibitors; hit rate 0.66% among 230,000; AlphaScreen L3MBTL1–H3K9me1 peptide binding; Q9Y468; also: nearly all actives have a fitted effect of over 60% in size
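Read-out is AlphaScreen signal from streptavidin donor and nickel chelate acceptor beads (10 ug/mL final each) bridging L3MBTL1 (50 nM) and biotinylated K9-monomethylated H3(1-15) peptide (75 nM), after 30 min compound exposure at room temperature.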
JMJD2A Tudor: blocks the human JMJD2A Tudor domain | AlphaScreen JMJD2A-Tudor / H3K4me3 peptide binding | Potency, µM (doses to about 114 µM), most hits filed as inhibitors | hit rate 4.4% among 390,000; also: nearly all actives have a fitted effect of over 50% in size
GLS inh: blocks human kidney-isoform glutaminase activity; Potency, µM (doses to about 45.5 µM), usual class: inhibitors; hit rate 0.21% among 410,000; AID 624170; GLS enzymatic activity, qHTS titration; O94925
Target sequence (O94925 whole entry, looked up, canonical isoform): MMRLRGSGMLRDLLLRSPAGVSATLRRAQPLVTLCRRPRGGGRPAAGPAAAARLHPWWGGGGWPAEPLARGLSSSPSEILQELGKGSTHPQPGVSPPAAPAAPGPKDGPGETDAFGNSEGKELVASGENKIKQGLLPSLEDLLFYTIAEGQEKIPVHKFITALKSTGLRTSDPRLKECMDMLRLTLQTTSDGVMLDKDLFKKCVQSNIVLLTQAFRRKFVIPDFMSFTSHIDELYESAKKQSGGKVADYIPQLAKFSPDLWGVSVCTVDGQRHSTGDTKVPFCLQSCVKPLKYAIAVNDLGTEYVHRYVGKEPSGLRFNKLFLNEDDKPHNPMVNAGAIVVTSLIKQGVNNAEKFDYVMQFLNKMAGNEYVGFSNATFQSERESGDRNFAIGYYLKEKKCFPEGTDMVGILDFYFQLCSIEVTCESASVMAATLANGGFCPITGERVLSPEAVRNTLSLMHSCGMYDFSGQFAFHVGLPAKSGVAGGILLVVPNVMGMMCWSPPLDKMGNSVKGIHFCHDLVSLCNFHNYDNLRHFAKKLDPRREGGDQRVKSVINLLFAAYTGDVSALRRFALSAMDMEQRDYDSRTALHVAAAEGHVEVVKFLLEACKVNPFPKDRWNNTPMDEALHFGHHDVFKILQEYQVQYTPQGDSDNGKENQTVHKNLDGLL
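Assay buffer: 45 mM KH2PO4 pH 8.2, 0.02% Tween-20. hKGA acts on L-glutamine (1 mM solution added); product glutamate is reported by an oxidase/peroxidase Amplex Red coupling, with fluorescence taken at baseline and 30 min.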
HP1b binding inh: HP1-beta chromodomain-methylated histone interaction inhibition. AlphaScreen HP1-beta / biotin-H3K9me3 peptide binding. hit rate 0.56% among 390,000. Potency, µM (titrated, usually from 114 µM), actives largely listed as inhibitors. P83916; also: nearly all actives have a fitted effect of over 70% in size
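Compound inhibition of the preformed complex between 50 nM HP1-beta and 50 nM biotinylated H3K9me3 peptide was read by AlphaScreen. Buffer was PBS pH 7.4 with 0.01% Tween-20. Incubations ran 30 min at room temperature, with 10 ug/mL donor/acceptor beads.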
G9a inh: G9a (human) methyltransferase inhibition; AID 504332; Potency, µM (titrated, usually from 102 µM), actives largely listed as inhibitors; hit rate 8.8% among 350,000; G9a H3K9 monomethylation, AlphaScreen, 2 h; Q96KQ7; also: nearly all actives have a fitted effect of over 75% in size
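AlphaScreen detection with an anti-monomethyl H3K9 antibody quantified product after a 2 h room-temperature reaction containing 500 nM biotinylated H3K9 peptide, 20 µM SAM and 20 nM enzyme, which had been preincubated 15 min with compound.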
A number is an active result; 0 = inactive; ? = inconclusive; - = no result shown; [ ] = remark or other dose. Rows were chosen to be rich in hits. Some 10% of all compounds tested hit in one or more screens of this group. Calls follow the shape of the dose curve; as a rule, active = well fitted curve in the direction sought with a large enough effect; inconclusive = small, poorly fitted or top-dose-only effect, or another doubt; inactive = no such curve, though single readings can be large; an effect the other way counts as inactive or inconclusive.

SMILES	BAZ2B inh	L3MBTL1 inh	JMJD2A Tudor	GLS inh	HP1b binding inh	G9a inh
CN(C)c1ccc(CNC(=O)c2sc3ncccc3c2-n2cccc2)cc1	18µM	-	28µM	0	?	22µM
Cc1ccc(-c2nc3sc(CCNS(=O)(=O)c4cc(F)ccc4F)c(C)n3n2)cc1	0	-	0	0	0	0
CC(/C=C/c1ccc(N(C)C)cc1)=N\N=C(/N)SC1CC(=O)N(c2ccc(C(=O)O)cc2)C1=O (configuration not stated)	50µM	0	32µM	0	?	?
Cc1ccc(C(=O)CSc2nnc(-c3ccncc3)n2C)cc1	0	-	0	0	0	0
COCCCOc1cc(C[C@@H](C[C@H](N)[C@@H](O)C[C@H](C(=O)NCC(C)(C)C(N)=O)C(C)C)C(C)C)ccc1OC	-	-	-	0	-	-
Cc1ccc(-c2cc(C(=O)Nc3cc([N+](=O)[O-])ccc3C)no2)cc1F	0	-	0	0	0	0
COc1ccc(-c2nc3ccccc3o2)cc1NC(=O)C(C)(C)Oc1ccc(Br)cc1	0	-	0	0	0	0
Cc1nc2sc3c(O)cc(=O)[nH]c3c2c(C)c1C	0	-	0	0	0	50µM
c1ccc(-c2cc3n(c2)CCc2ccccc2-3)cc1	0	0	?	0	0	3.16µM
CCOc1ccc(S(=O)(=O)N2CCN(C(=O)c3cc([N+](=O)[O-])ccc3N3CCOCC3)CC2)cc1	0	0	0	0	0	3.2µM
Cc1c(CCOC(=O)c2cc([N+](=O)[O-])cc([N+](=O)[O-])c2)sc[n+]1CC(=O)c1ccc(Br)cc1	50µM	?	?	0	0	2.5µM
Cc1cc(Nc2ccc(O)cc2)ccc1N	6.3µM	0	?	-	11µM	0[0.501 µM]
O=C(c1ccco1)N1CCN(Cc2nnnn2C2CCCCC2)CC1	0	-	0	0	0	0
CCOCCCn1c(=N)c(C(N)=S)cc2c(=O)n3cccc(C)c3nc21	?	0	79µM	?	0	?
Cc1nc2ccccc2n1CCc1nc2c3ccccc3nc(SCc3ccccc3F)n2n1	0	-	0	0	0	0
O=C(O/N=C\c1ccc(N2CCCCC2)c([N+](=O)[O-])c1)c1cccc(C(F)(F)F)c1	?	0	?	0	?	5µM
CC1CCCCN1C(=O)CSc1nc2ccccc2nc1Cc1ccc(Cl)cc1 (configuration not stated)	0	-	0	0	0	0
CCOC(=O)c1cc(-c2ccc(F)cc2)n(CCC(=O)Nc2cc(OC)cc(OC)c2)c1C	0	-	?	0	?	?
CCOC(=O)c1ccc(NC(=O)CCc2nc3cccnc3n2Cc2cccs2)cc1	0	-	0	0	0	0
CN(C)c1ccc(C2CC(c3c(O)n(C4CCCCC4)c(=O)[nH]c3=O)=Nc3ccccc3S2)cc1 (configuration not stated)	0	-	0	0	0	0
CCc1ccc(C2CC(=O)N(c3cccc(C(F)(F)F)c3)C3=C2C(=O)OC3)cc1 (configuration not stated)	0	-	0	0	0	0
CCc1ccc(C2C(C#N)=C(N)SC(N)=C2C#N)s1	0	0	0	0	0	40µM
Cc1ccsc1CN(C(=O)c1oc2cc(Br)ccc2c1C)C1CCS(=O)(=O)C1 (configuration not stated)	0	-	0	0	0	0
O=C(/C=C/c1ccc(O)cc1)c1ccc(NC2=C(N3CCCCC3)C(=O)c3ccccc3C2=O)cc1	?	?	20µM	0	0	14µM
COc1cccc(NC(=O)Cn2c(=O)n(Cc3ccccc3)c(=O)c3c2c2cc(C)ccc2n3C)c1	0	-	0	0	0	0
SMILES	BAZ2B inh	L3MBTL1 inh	JMJD2A Tudor	GLS inh	HP1b binding inh	G9a inh
COc1ccc(CCNCc2c(C(=O)O)c(C)n(Cc3c(F)cccc3Cl)c2C)cc1OC	?	-	0	0	0	0
Cc1cc(C(=O)C(C)Cl)c(C)n1Cc1ccco1 (configuration not stated)	?	0	50µM	0	?	?
O=[N+]([O-])c1ccc(N2CCN(Cc3ccc(Br)o3)CC2)cc1	79µM	0	22µM	0	?	?
CC(=O)c1ccc(NC(=S)Nc2cccc3cnccc23)cc1	?	-	0	0	0	?
COc1ccc(S(=O)(=O)NCCc2sc(-c3cccc(F)c3)nc2C)cc1	0	-	0	0	0	0
CCOc1ccccc1C(=O)Oc1c(S(=O)(=O)c2ccc(C)cc2)c(C)nn1-c1ccccc1	?	-	0	?	0	?
O=C(c1ccc2c(c1)N(Cc1ccc(Cl)cc1)C(=O)c1ccccc1S2(=O)=O)N1CCc2ccccc21	0	-	0	0	0	0
Cc1ccc(S(=O)(=O)N2CCOCCOCCOCCOCCOCC2)cc1	0	0	0	0	0	0
COC(=O)c1ccccc1NC(=O)c1nc2nc(C)cc(C)n2n1	0	-	0	0	0	0[12.7 µM]
O=C(CN1C(=O)C(c2ccc(F)cc2)=NC12CCCCCC2)Nc1ccc(F)c(Cl)c1	0	-	0	0	0	0
CNC(=O)N(O)C1N(C)C(=O)N(CC(=O)OC)C1(C)C (configuration not stated)	0	0	16µM	0	0	0
CC(=O)c1coc2c1cc(O)c1ccccc12	0	-	0	0	0	0
O=C(c1ccc2c(c1)OCO2)N(Cc1ccco1)C1(C(=O)NC2CCCCC2)CCCCC1	0	-	0	0	0	79.4µM
O=C(NCC(c1cccnc1)N1CCN(Cc2ccccc2)CC1)C(=O)Nc1ccc(Cl)cc1 (configuration not stated)	0	-	0	0	0	0
CCOC(=O)c1c(NC(=O)c2cc(-c3cccc(OC)c3)on2)sc2c1CCCC2	0	-	0	0	?	8.9µM
CCCC(=O)N(Cc1cc(=O)[nH]c2ccccc12)c1ccc(C)cc1C	0	-	0	0	0	?
O=c1[nH]c(-c2ccc3c(c2)OCO3)nc2c1sc(=S)n2-c1ccccc1	0	0	0	0	0	0
COc1ccc(-c2nc3cnc(N4CCNCC4)nc3n(CCC#N)c2=O)cc1	-	-	-	-	-	0[12.7 µM]
CCCCN(C)C(=O)c1ccc2c(c1)N(Cc1cccc(Cl)c1)C(=O)c1ccccc1S2=O (configuration not stated)	0	-	0	0	0	0
COc1ccccc1CNN	?	-	39.8µM	?	0	25.1µM
COc1ccc(NC(=O)CSC2=Nc3ccccc3N=C(c3ccc(F)cc3)C2)cc1OC	0	-	0	0	0	0
Cc1c(Nc2cc(Cl)c3nonc3c2[N+](=O)[O-])c(=O)n(-c2ccccc2)n1C	0	-	0[11.4 µM]	0	0	7.1µM
O=C1c2ccccc2-c2onc3ccc(NCCCn4ccnc4)c1c23	14µM	-	50µM	0	?	0[12.7 µM]
CCc1nnc(NC(=O)Cc2c[nH]c3ccccc23)s1	0	-	0	0	0	45µM
COc1cc(OC)c(NS(=O)(=O)c2coc(C(N)=O)c2)cc1Cl	0	-	0	0	0	71µM
SMILES	BAZ2B inh	L3MBTL1 inh	JMJD2A Tudor	GLS inh	HP1b binding inh	G9a inh
CCSc1ccc2cc(OC)ccc2[n+]1CC	0	-	?	?	0	20µM
COc1ccc(-c2nn(-c3ccccc3)cc2/C=N/Nc2ccc(Cl)c(C(=O)O)c2)cc1OC	0	0	0	0	0	39.8µM
COc1cccc(/C=N/n2c(COc3ccccc3)n[nH]c2=S)c1OC	0	-	28µM	0	0	8.9µM
CCOC(=O)c1nc(Nc2ccc(C(=O)OC(C)C)cc2)c2ccccc2n1	0	-	0	0	0	0
O=C(c1ccc(F)cc1)N1CCN(Cc2ccccc2Br)CC1	?	0	25µM	0	?	10µM
NC(=S)c1ccc[n+]([C@@H]2O[C@@H](COP(=O)([O-])OP(=O)(O)OC[C@H]3O[C@@H](n4cnc5c(N)ncnc54)[C@H](OP(=O)(O)O)[C@@H]3O)C(O)C2O)c1 (some centres not stated)	-	-	-	-	-	7.9µM
COC(=O)C1=C(C)N(Cc2cccnc2)C(=O)/C1=C\c1cccs1	28.2µM	?	-	-	-	-
O=C(O)[C@H](Cc1ccccc1)NC(=O)N1CCCCCC1	0	-	0	0	0	0
